Most compounds without a hit are left out; they make up all but 11% or so of the library.
NIH3T3 tox: Cytotoxic Profiling in NIH 3T3 Cell Line of Diverse Libraries Using Quantitative High-Throughput Screening; AID 1345082, 2018; 94,000 tested, 4.3% active; Potency, µM (highest dose often 96.7 µM), actives largely listed as inhibitors; NIH 3T3 viability, CellTiter-Glo ATP luminescence, 48-72 h; further: nearly all actives have a fitted effect of over 55% in size
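Cytotoxicity was measured by CellTiter-Glo ATP luminescence after 48 or 72 h compound exposure at 37 °C. Mouse NIH 3T3 fibroblasts were seeded at 400 cells/well and dosed by 23 nL pin transfer.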
FLuc inh: Firefly luciferase inhibition profiling of diverse chemical library using quantitative high-throughput screening | purified P. pyralis luciferase, luminescence, biochemical | Potency, µM (titrated, usually from 115 µM), usual class: inhibitors | 76,000 tested, 2.5% active | AID 1347043, 2019; further: nearly all actives have a fitted effect of over 65% in size
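Cell-free enzyme assay, 10nM P. pyralis luciferase, luciferin and ATP each at 10uM. Inhibition profiled over a 6-point titration, read as luminescence.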
HEK293 tox: Cytotoxic Profiling in HEK 293 Cell Line of Diverse Libraries Using Quantitative High-Throughput Screening. HEK 293 viability, ATP luminescence (CellTiter-Glo), 48-72 h. Potency, µM (top dose mostly 115 µM), usual class: inhibitors. 94,000 tested, 6.6% active; further: nearly all actives have a fitted effect of over 60% in size
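qHTS cytotoxicity; HEK 293, 250 cells/well; compound pinned; 48 or 72 hr, 37 degree Celsius, 5% CO2, 95% humidity; CellTiter-Glo, 10 min RT; luminescence (ATP).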
NPR1 antag: Natriuretic polypeptide receptor (hNpr1) antagonism - Primary qHTS | 76,000 tested, 1.6% active | Potency, µM (series often up to 46.3 µM), most hits filed as inhibitors | HEK293 hNpr1 GloSensor cGMP, ANP-stimulated luminescence | Atrial natriuretic peptide receptor 1 (Homo sapiens), P16066; calls by dose curve; further: nearly all actives have a fitted effect of over 60% in size
Target sequence (P16066 whole entry, looked up): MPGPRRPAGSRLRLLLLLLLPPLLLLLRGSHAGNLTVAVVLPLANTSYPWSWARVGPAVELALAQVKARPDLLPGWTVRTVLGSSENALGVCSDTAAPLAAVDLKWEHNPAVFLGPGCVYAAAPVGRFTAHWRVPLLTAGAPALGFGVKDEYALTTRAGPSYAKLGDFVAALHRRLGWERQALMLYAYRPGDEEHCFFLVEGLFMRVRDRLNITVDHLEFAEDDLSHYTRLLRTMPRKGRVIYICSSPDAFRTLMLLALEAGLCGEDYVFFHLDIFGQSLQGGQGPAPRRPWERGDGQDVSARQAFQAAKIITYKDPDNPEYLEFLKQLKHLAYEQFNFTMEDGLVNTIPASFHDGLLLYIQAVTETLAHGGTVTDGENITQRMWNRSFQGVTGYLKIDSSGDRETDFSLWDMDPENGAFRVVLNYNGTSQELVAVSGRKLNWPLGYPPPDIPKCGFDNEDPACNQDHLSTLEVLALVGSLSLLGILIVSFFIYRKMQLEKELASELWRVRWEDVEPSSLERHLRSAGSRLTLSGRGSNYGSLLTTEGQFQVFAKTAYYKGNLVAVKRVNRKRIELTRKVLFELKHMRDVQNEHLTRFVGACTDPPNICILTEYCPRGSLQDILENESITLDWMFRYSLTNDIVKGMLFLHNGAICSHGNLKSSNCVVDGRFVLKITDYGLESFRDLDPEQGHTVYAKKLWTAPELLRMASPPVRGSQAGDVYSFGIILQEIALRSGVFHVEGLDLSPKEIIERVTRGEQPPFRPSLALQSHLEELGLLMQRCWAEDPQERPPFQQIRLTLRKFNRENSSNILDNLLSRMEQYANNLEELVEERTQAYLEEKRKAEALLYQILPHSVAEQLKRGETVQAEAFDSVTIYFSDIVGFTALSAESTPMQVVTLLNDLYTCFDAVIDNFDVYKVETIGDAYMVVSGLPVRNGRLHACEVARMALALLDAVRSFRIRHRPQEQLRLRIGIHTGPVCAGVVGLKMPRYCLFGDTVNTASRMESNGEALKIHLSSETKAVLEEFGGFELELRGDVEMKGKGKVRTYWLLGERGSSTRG
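HEK293 cells stably expressing human Npr1 and cGMP GloSensor pGS-40F, loaded 2 h with 2% GloSensor reagent, given compound 30 min at room temperature. Luminescence read before and 20 min after 0.1 nM hNppA.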
Each line names hits and unclear results; the compound was inactive in the other large screens. Unless noted, the call rests on the fitted dose curve; in most records, active means well fitted curve in the direction sought with a large enough effect; inconclusive means small, poorly fitted or top-dose-only effect, or another doubt; inactive means no such curve, though single readings can be large; an effect the other way counts as inactive or inconclusive.

Cc1oc(C(O)c2ccccc2)nc1C(=O)Nc1ccc2c(c1)NC(=O)CO2 (stereo unspecified)	FLuc inh inconclusive, HEK293 tox inconclusive
O=C(c1ccc(-c2cncnc2)cc1)N1CCC(N[S+](=O)([O-])c2ccccc2)CC1	none (no result: FLuc inh, NPR1 antag)
CNC(=O)c1ccc2c(c1)NC(C)(COc1ccccc1)CO2 (stereo unspecified)	NIH3T3 tox inconclusive, HEK293 tox inconclusive
CN1C[C@@H](NC(=O)Nc2ccc(F)cc2F)C[C@H]1c1nc(-c2ccncc2)no1	NIH3T3 tox inconclusive, FLuc inh inconclusive, HEK293 tox inconclusive
COCCNC(=O)c1ccc(CC2CCN(C(=O)CCc3ccc(OC)cc3)CC2)cc1	HEK293 tox inconclusive
COc1cccc(Nc2ncc3c(n2)C(C)(C(=O)N2CC[S+](=O)([O-])CC2)CC3)c1 (stereo unspecified)	NIH3T3 tox 100µM
O=[S+]1([O-])NC2(CCCN(Cc3ccccc3)C2)CNc2ccccc21 (stereo unspecified)	HEK293 tox inconclusive
O=C(c1csc(Cc2ccccc2)n1)N1Cc2ccccc2C(O)C1 (stereo unspecified)	NIH3T3 tox inconclusive, FLuc inh 40µM, HEK293 tox inconclusive
CC(C)c1ccc([S+](=O)([O-])c2nnn3c2nc(NCc2ccncc2)c2ccccc23)cc1	NIH3T3 tox 40µM, HEK293 tox 50µM (no result: FLuc inh, NPR1 antag)
O=C(c1ccccc1)N1CCC2(CC1)CC(=O)N(c1ccccc1)c1ccccc1O2	none
Cc1nc(CN2Cc3nc(-c4ccc(Cl)cc4)ccc3OCC2=O)cs1	NIH3T3 tox inconclusive, HEK293 tox inconclusive, NPR1 antag inconclusive
COc1ccccc1-c1cccc(CN2CCC(NC(C)=O)CC2)c1	NIH3T3 tox inconclusive (no result: FLuc inh, NPR1 antag)
O=C1NC(=NC2CCCCC2)C2(CCN(Cc3cccnc3)C2)N1c1cccnc1 (stereo unspecified)	NIH3T3 tox 40µM (no result: FLuc inh, NPR1 antag)
COc1ccccc1-c1cnc(NC(=O)c2ccc(F)c(Cl)c2)c2c1CCO2	NIH3T3 tox inconclusive, FLuc inh 18µM, HEK293 tox inconclusive
CCN1c2cc(C(=O)NCc3ccccc3)ccc2C(=O)N2CCCCCC21 (stereo unspecified)	HEK293 tox 40µM
Cn1ncc2c(C(=O)NC3CCN(Cc4ccccc4)CC3)cc(-c3cc(Cl)cc(Cl)c3)nc21	none (no result: FLuc inh, NPR1 antag)
Cc1cc(C)n(C2CCN(c3nccc(-c4ccccn4)n3)C2)n1 (stereo unspecified)	FLuc inh 45µM
CC(C)C[C@@H]1N[C@H](C(=O)NCc2ccco2)Cc2cn(Cc3nccn3C)c3cccc1c23	NIH3T3 tox inconclusive, HEK293 tox 31.6µM
C=CCOc1cc(C)c2c(c1C)[C@H](O)C([C@H](C)C(=O)N(C)Cc1ccccc1)CC2 (stereo partly specified)	NIH3T3 tox 71µM, HEK293 tox inconclusive
Cc1noc2c(NCCc3ccccn3)cc(-c3ccccn3)nc12	NIH3T3 tox inconclusive, HEK293 tox 56µM
CCN1c2cc(C(=O)Nc3cccc(F)c3)ccc2C(=O)N2CCCCCC21 (stereo unspecified)	NIH3T3 tox inconclusive, HEK293 tox inconclusive
CSc1cccc(NC(=O)N2CCC(c3cc(-c4cccc(C)c4)n[nH]3)CC2)c1	NIH3T3 tox 17.8µM, HEK293 tox 44.7µM
Clc1ccc(-c2cnc([C@@H]3COCCN3C3CCNCC3)[nH]2)s1	HEK293 tox inconclusive
O=C(Nc1ccccc1Cl)C1CCCN(Cc2cccc(-c3ccc(F)cc3F)c2)C1 (stereo unspecified)	NIH3T3 tox 35µM, HEK293 tox 32µM (no result: FLuc inh, NPR1 antag)
Cc1cc(NC(=O)c2ccc3c(c2)OCCN(C2CCC2)C3)ccc1F	NIH3T3 tox inconclusive, FLuc inh 22.4µM, HEK293 tox inconclusive
COC(=O)[C@@H]1CCCN1c1ccc(-c2nc(-c3ccccc3F)no2)cn1	NIH3T3 tox inconclusive, FLuc inh inconclusive, HEK293 tox 40µM, NPR1 antag 14µM
CCC1Oc2ccc(NC(=O)c3ccc4c(c3)OCO4)cc2CN(Cc2ccc(F)cc2)C1=O (stereo unspecified)	NIH3T3 tox inconclusive, FLuc inh inconclusive, HEK293 tox 14.1µM
FC(F)(F)c1cccc(Nc2ncc(-c3cccnc3)c3c2OCC3)c1	NIH3T3 tox inconclusive, HEK293 tox inconclusive
COc1ccc(CNC(=O)C[C@@H]2CCNC[C@@H]2Cc2cc(CSc3ccccc3)on2)cc1	NIH3T3 tox inconclusive, HEK293 tox 50µM
COc1ccc(CN2CCOc3ccc(C(=O)NCc4ccccc4F)cc3C2)cc1OC	HEK293 tox inconclusive
Cc1oc(C(O)c2cccc(O)c2)nc1C(=O)Nc1ccc(N2CCOCC2)cc1 (stereo unspecified)	NIH3T3 tox inconclusive, FLuc inh 5.01µM, HEK293 tox inconclusive, NPR1 antag inconclusive
Cc1nn2c(c1-c1ccccc1N1CCCC1)N(C(=O)C(C)C)CCC2	NIH3T3 tox inconclusive, HEK293 tox 35µM
COc1ccc(S(=O)(=O)N2CC(=O)N(CC3CC3)C3(CCCCC3)C2)cc1	NIH3T3 tox 35µM, HEK293 tox inconclusive (no result: FLuc inh, NPR1 antag)
COc1ccc(-c2nc(C)nc3c2CCN(C(=O)c2ccc4c(c2)OCO4)CC3)cc1	HEK293 tox inconclusive
COc1ccc(CN2Cc3cc(NC(=O)c4ccc(F)cc4F)ccc3OC(C)C2=O)c(OC)c1 (stereo unspecified)	NIH3T3 tox inconclusive, HEK293 tox 45µM
COC(=O)[C@@H]1Cc2ncn(Cc3ccc(Cl)cc3)c2CN1C(=O)c1ccc(C#N)cc1	NIH3T3 tox inconclusive
CC(C)C(=O)NC1CCN(C(=O)c2ccc(-c3ncccc3C#N)cc2)CC1	NIH3T3 tox inconclusive (no result: FLuc inh, NPR1 antag)
COc1ccc(C(=O)Nc2ccc([C@H]3OCC(=O)N(Cc4ccncc4)[C@@H]3CO)cc2)cc1OC	NIH3T3 tox 89.1µM
O=C(NC1CCN(Cc2cccc(-c3ccc(F)c(F)c3)c2)CC1)c1ccc(Cl)nc1	NIH3T3 tox 25µM, HEK293 tox inconclusive (no result: FLuc inh, NPR1 antag)
COC(=O)[C@@H]1Cc2c([nH]c3ccccc23)[C@H]2C[C@@H](N3CCOCC3)C[C@@H](c3ccc(F)cc3)N21	NIH3T3 tox inconclusive, HEK293 tox inconclusive
COc1ccccc1-c1cccc(CN2CCC(NC(=O)Nc3ccccc3)CC2)c1	NIH3T3 tox 17.8µM, HEK293 tox 22.4µM (no result: FLuc inh, NPR1 antag)
CN(C)c1cccc(-c2cc3c(cn2)CN(Cc2ccncc2)CCN3)c1	NIH3T3 tox inconclusive, FLuc inh inconclusive, HEK293 tox inconclusive
COc1ccc2cc1Nc1ccc(cc1)C[C@H](NC(=O)Cc1cccc(Cl)c1)C(=O)N(C)[C@H](C(=O)NCCC(C)C)C2	NIH3T3 tox 25µM, HEK293 tox inconclusive
O=C(c1nc(-c2ccc(F)cc2)c2ccccn12)N1CCOCC1	HEK293 tox 112µM
O=C(c1ccccc1F)N1CCN(c2nccc(Nc3ccccc3F)n2)CC1	NIH3T3 tox inconclusive, HEK293 tox 35.5µM (no result: FLuc inh, NPR1 antag)
O=C1COc2ccc(-c3ccc(F)cc3)nc2CN1Cc1ccccc1F	NIH3T3 tox inconclusive, HEK293 tox 100µM
CC(C)NC(=O)C[C@@H]1CCNC[C@@H]1Cc1cc(-c2ccccc2)on1	none
c1ccc(C2(c3ccccc3)CCCN(Cc3cscn3)C2)cc1	NIH3T3 tox inconclusive, HEK293 tox 39.8µM
CCCNC(=O)N1CCC(c2noc(COc3ccc(F)cc3)n2)C1 (stereo unspecified)	HEK293 tox inconclusive, NPR1 antag inconclusive
CC(C)CNC(=O)c1cc(-c2ccccc2F)cc2c1OCCN2Cc1cccnc1	NIH3T3 tox 45µM, HEK293 tox 50µM

High-throughput results (PubChem BioAssay)
